Measurements taken from paper PMC5540273 (PLoS ONE, 2017).

Columns and labels:
Conditions in all cases: concentration: 1 μM, replicates: in singlicate; n = 1
[1] = test system: TYK2(JH2domain-pseudokinase)
[2] = test system: TYRO3
[3] = test system: ULK1
[4] = test system: ULK2
[5] = test system: ULK3
[6] = test system: T1, VEGFR2
T1 construct: gene KDR

[7] = test system: T2, VPS34
T2 construct: gene PIK3C3

[8] = test system: VRK2
[9] = test system: WEE1
[10] = test system: WEE2
[11] = test system: WNK1
[12] = test system: WNK2
[13] = test system: WNK3
[14] = test system: WNK4
[15] = test system: T3, YANK1
T3 construct: gene STK32A

[16] = test system: T4, YANK2
T4 construct: gene STK32B

[17] = test system: T5, YANK3
T5 construct: gene STK32C

[18] = test system: T6, YES
T6 construct: gene YES1

[19] = test system: T7, YSK1
T7 construct: gene STK25

[20] = test system: T8, YSK4
T8 construct: gene MAP3K19
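Further: KINOMEscan kinase panel screen.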

SMILES	%Inh [1] [%]	%Inh [2] [%]	%Inh [3] [%]	%Inh [4] [%]	%Inh [5] [%]	%Inh [6] [%]	%Inh [7] [%]	%Inh [8] [%]	%Inh [9] [%]	%Inh [10] [%]	%Inh [11] [%]	%Inh [12] [%]	%Inh [13] [%]	%Inh [14] [%]	%Inh [15] [%]	%Inh [16] [%]	%Inh [17] [%]	%Inh [18] [%]	%Inh [19] [%]	%Inh [20] [%]
CN(C)c1ncnc2nc[nH]c12 [SKF-31736]	26	0	14	42	21	5	47	38	0	0	15	0	10	13	0	0	0	0	0	10
Cc1cccc(Nc2nc(N[C@H]3CCCC[C@H]3N)ncc2C(N)=O)c1.Cl [GSK986310]	19	21	72	80	43	0	56	0	41	8	9	30	32	0	50	46	51	44	54	82
CCNc1nccc(-c2c(-c3ccc(F)cc3)ncn2C2CCN(C)CC2)n1	0	26	0	0	0	0	0	0	0	0	0	0	0	0	0	0	0	3	5	0
N#CC1(c2cccc(C(=O)Nc3cccc(Oc4ccc5nc(NC(=O)C6CC6)sc5n4)c3)c2)CC1	0	53	0	0	0	99.7	0	19	0	5	6	0	0	0	0	9	0	98.7	37	98.9
COc1cccc(C2=C(Nc3cccc(O)c3)C(=O)NC2=O)c1 [SB-390771]	25	0	17	0	23	3	0	10	20	12	13	25	7	35	0	0	2	15	16	43
O=C1NC(=O)C(c2ccccc2Cl)=C1Nc1cccc(Cl)c1 [SB-342409]	29	0	36	0	24	0	0	12	0	6	14	8	0	1	0	0	100	17	15	40
COc1ccc(NC(=O)c2ccoc2)cc1-c1ccc(C(=O)NCC2CC2)cc1 [GW810437]	34	12	34	28	41	0	11	0	7	13	9	0	12	0	0	13	12	0	0	34
CSc1ccc(NC2=C(c3ccc(Cl)cc3)C(=O)NC2=O)cc1 [SB-317658]	0	0	19	0	12	0	22	13	5	0	20	24	4	0	0	2	33	0	0	21
Cc1ccc(C)c(NC(=O)Nc2ccc(C)c(-c3ccc(C(=O)Nc4ccncc4)cc3)c2)c1 [GSK1398473]	4	20	10	0	15	3	0	0	12	12	17	97.6	11	17	7	0	15	29	0	87
Fc1cc(Cl)ccc1Nc1ccnc2cc(-c3ccc(CN4CCSCC4)o3)ccc12 [GW560106]	52	61	0	0	15	65	0	29	0	2	1	0	35	14	7	24	1	79	19	66
O=C(Nc1n[nH]c2nc(-c3ccccc3O)ccc12)C1CC1 [SB-711880]	6	0	0	0	16	0	0	0	0	79	0	30	0	0	0	0	0	0	0	70
Cc1cccc(Nc2nc(NCCN)ncc2C(N)=O)c1 [GSK1292139]	95.8	0	64	78	41	3	0	18	0	26	7	0	31	15	9	0	0	6	31	88
CC(C)NCC(Cc1ccccc1)NC(=O)c1cc(Br)c(-c2ccnc3[nH]ccc23)s1.Cl.Cl (stereo not shown) [GSK1383281]	22	0	0	0	1	33	0	2	6	0	0	0	0	18	21	0	0	0	40	83
Cc1ccccc1CC(=O)N1CCc2cc(-c3cn(C)c4ncnc(N)c34)ccc21 [GSK2603346]	40	0	16	0	19	69	2	0	0	17	18	25	50	8	7	0	22	18	54	84
O=C(O)C(F)(F)F.O=c1[nH]ccc2nc(N[C@@H]3CCNC3)nc(Nc3cc(Cl)cc(Cl)c3)c12 [GSK2188764]	28	0	99.8	99.9	97.4	15	78	94	0	0	8	26	30	0	40	0	9	12	82	99.7
N#Cc1cnc2cc(-c3cnc(CNCCN4CCOCC4)s3)ccc2c1Nc1ccc(Oc2ccccc2)cc1 [GW664114]	36	84	10	0	48	12	0	8	7	23	74	95.9	94.2	89	0	0	0	97.1	19	97
Nc1ncc(-c2cn[nH]c2)c2scc(-c3ccc4c(c3)CCN4C(=O)Cc3ccccc3)c12 [GSK2593067]	16	6	9	0	9	53	33	0	0	12	4	31	52	23	3	0	30	57	6	81
COc1cccc(CC(=O)N2CCc3cc(-c4cn(C)c5ncnc(N)c45)ccc32)c1 [GSK2608899]	39	0	5	5	17	64	0	0	0	0	21	52	54	12	13	0	8	16	17	96.9
CCn1cnc2c(NCc3ccccc3)ncnc21 [SKF-96418]	30	0	0	38	0	0	33	16	0	0	12	0	43	16	0	19	0	0	0	10
CN(C)CCNS(=O)(=O)c1ccc(-c2ccnc3[nH]ccc23)cc1 [GSK977620]	26	3	73	0	27	0	57	0	35	0	0	0	0	0	21	0	27	16	78	88
c1ccc(Oc2ccc(Nc3ccnc4cc(-c5ccc(CN6CCCCC6)o5)ccc34)cc2)nc1 [GW567143]	17	26	0	0	15	24	0	14	8	13	2	39	24	25	0	0	17	51	0	32

SMILES	%Inh [1] [%]	%Inh [2] [%]	%Inh [3] [%]	%Inh [4] [%]	%Inh [5] [%]	%Inh [6] [%]	%Inh [7] [%]	%Inh [8] [%]	%Inh [9] [%]	%Inh [10] [%]	%Inh [11] [%]	%Inh [12] [%]	%Inh [13] [%]	%Inh [14] [%]	%Inh [15] [%]	%Inh [16] [%]	%Inh [17] [%]	%Inh [18] [%]	%Inh [19] [%]	%Inh [20] [%]
Cl.N#CCc1ccc(Nc2nccc(Nc3ccc(Oc4ccccc4)cc3)n2)cc1 [GW639905]	72	36	23	0	15	0	0	24	0	0	15	0	28	6	3	0	10	74	0	41
O=C(Nc1n[nH]c2nc(-c3ccccc3)ccc12)C1CC1 [SB-708999]	29	6	11	3	9	0	14	47	0	0	15	37	36	60	0	0	28	1	0	93.9
Cc1ccc(NC(=O)c2cccc(N3CCCCC3)c2)cc1-c1ccc(C(=O)NCC2CC2)cc1 [GSK1917008]	0	0	37	13	18	6	0	0	0	18	13	0	2	10	9	11	22	10	12	35
CN(c1ccc(NC(=O)N2CCN(CCCN3CCOCC3)CC2)cc1)c1ccnc(Nc2ccc(CS(C)(=O)=O)cc2)n1.Cl [GW830899]	22	8	0	0	0	52	0	0	3	79	0	0	0	0	0	0	0	4	0	81
CCn1c(-c2nonc2N)nc2c(-c3ccccc3)ncc(OCCCN)c21.O=C(O)C(F)(F)F.O=C(O)C(F)(F)F [GSK260205]	95.2	0	9	0	4	21	0	28	2	8	22	14	32	15	99.4	87	50	28	23	99.6
COc1cccc(-c2nc(-c3ccccc3)[nH]c2-c2ccncc2)c1 [SB-610250]	93.1	0	8	0	28	0	0	43	9	0	9	0	33	29	10	4	0	8	100	100
CN1CCN(Cc2ccc(NC(=O)Nc3ccc(N(C)c4ccnc(Nc5ccc(CS(C)(=O)=O)cc5)n4)cc3)cc2)CC1.Cl [GW827654]	87	35	0	51	95.9	99.9	42	65	0	27	36	45	42	0	19	0	6	0	7	100
CCOc1nccc(-c2c(-c3ccc(F)cc3)ncn2C2CCNCC2)n1 [SB-249175]	36	15	28	34	26	13	24	51	0	18	25	4	4	0	52	36	0	0	2	37
CCNC(=O)/C=C/c1n[nH]c2cc(Sc3ccccc3C(=O)NC)ccc12	0	0	10	36	1	99.9	0	14	14	0	0	5	0	10	17	0	0	20	0	86
Cc1ccc(NC(=O)c2ccc(Cl)c(Cl)c2)cc1-c1ccc(C(=O)Nc2ccncc2)cc1 [GSK1398460]	0	10	15	0	6	6	0	0	11	6	0	0	0	17	12	7	22	29	26	83
COc1cccc2c(-c3ccncc3)c(-c3ccc(F)cc3)nn12 [GW468513]	67	0	3	0	0	0	10	12	4	0	0	0	31	24	65	72	72	15	4	6
O=C(Nc1c(F)cccc1F)c1cc(C(=O)c2ccccc2F)c[nH]1 [GSK1326180]	0	0	15	0	2	0	5	0	2	6	8	0	0	0	1	0	0	0	10	0
CN(c1ccc(F)c(NC(=O)c2cccc(OC(C)(C)C#N)c2Cl)c1)c1ccc2nc(NC(=O)C3CC3)sc2n1	0	14	2	0	4	91.9	0	0	0	17	0	19	0	0	0	0	0	91.4	0	20
Nc1cccc(-c2ccc3c(N)n[nH]c3c2)c1 [GSK2193613]	0	0	6	0	3	0	21	30	5	10	6	0	7	0	9	0	25	0	22	96.4
Cl.Cl.NCC(NC(=O)c1cc(-c2cccnc2)c(-c2ccnc3[nH]ccc23)s1)c1ccccc1 (stereo not shown) [GSK1323434]	37	0	4	0	0	0	45	15	8	13	2	0	80	50	26	0	14	18	17	84
CNc1nccc(-c2ccc3c(N)n[nH]c3c2)n1 [GSK2206003]	89	0	42	41	9	31	15	18	9	7	1	0	4	2	62	53	20	24	20	76
NCCC(NC(=O)c1cc(Br)c(-c2ccnc3[nH]ccc23)s1)c1ccccc1.O=C(O)C(F)(F)F.O=C(O)C(F)(F)F (stereo not shown) [GSK1307810]	7	0	30	8	16	55	25	23	4	0	0	0	24	37	10	0	18	14	4	97.3
Cn1cc(-c2ccc3c(c2)CCN3C(=O)Cc2cc(F)cc(F)c2F)c2c(N)ncnc21 [GSK2634140]	44	0	14	0	4	0	16	27	0	14	13	8	23	14	29	13	0	15	23	96.7
COc1cc(Nc2ccnc3cc(-c4ccncc4)ccc23)cc(OC)c1OC.Cl [GW494610]	18	89	100	0	15	0	0	19	0	18	22	4	16	19	2	32	9	76	0	98.5
Cc1ccc(Nc2ccnc(Nc3ccc(C)c(F)c3)n2)cc1O.Cl [GW582868]	74	29	12	0	10	0	0	48	0	17	41	12	31	49	1	0	1	53	0	25
